# Laboratory results as given in ChEMBL document CHEMBL3433997, “St. Jude Leishmania screening dataset” (2016).
# Target: Glucose transporter (Leishmania mexicana) (UniProt O61059)
# Assay: ST_JUDE_LEISH: Cytotoxicity at 2uM final concentration against transgenic Leishmania Mexicana promastigotes LmGT2 that are glucose transport deficient and complemented with the L. Mexicana glucose transporter 2. Activity is measured by DNA content using SYBR green in vitro
# Type: functional
row,Compound,inhibition [%]
1,CN/C(=N\O)NCCN(C)C,3.91
2,O=C(Nc1ccc(OC2CCN(Cc3ccc(F)cc3)CC2)c(Cl)c1)c1ccsc1,1.51
3,CC1(C)NC(N)=NC(=N)N1OCCCOc1ccc(N)cc1,-1.26
4,Cc1ccc(NC(=O)c2cccc(CN3CCCN(CC4CCCCC4)CC3)c2)cc1F,0.75
5,COc1ccc2nc(-c3cc(-c4ccc(NC(C)=O)cc4)cnc3N)[nH]c2c1,2.87
6,COc1ccc2ncc(F)c(CCN3CC[C@@H](CNCc4ccc5c(c4C)OCCO5)C3)c2n1,52.1
7,CCOC(=O)c1c(NC(NC(=O)c2ccc(C(C)(C)C)cc2)C(Cl)(Cl)Cl)sc2c1CCCC2 (configuration not stated),9.68
